Measurements: PubChem BioAssay AID1159580 (chemical genetic matrix, 2015)
Among all 5,500 compounds or so, about 2,000 (36%) were called active. Roughly 18% stayed inconclusive and do not appear here. Rule as the data show it: active = normalized growth mostly below about 0.91 (no sharp cut-off); inconclusive = no clear call, values can overlap the other calls; inactive = mostly above about 0.92. Some of the results follow.

Experiment: chemical genetic growth profiling, strain panel (AID 1159580);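 also: tested at 20 µM; growth read once vehicle control cultures reached saturation at 30 °C; 1 = growth at the plate median or of vehicle wells; lower values mean less growth of the strain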
Details: S. cerevisiae deletion strains, growth OD

Measured: normalized growth

CC1CCN(CC[C@H]2CCCN2S(=O)(=O)c2cccc(O)c2)CC1
inactive: locus YAL040C, strain CLN3, hits give low values 0.99 | locus YCL061C, strain MRC1 (second series), hits give low values 1 | locus YDR363W, strain ESC2, hits give low values 0.986 | locus YER002W, strain NOP16, hits give low values 0.989 | locus YGR078C, strain PAC10, hits give low values 1.02 | locus YMR263W, strain SAP30, hits give low values 1 | locus YMR307W, strain GAS1, hits give low values 1.03 | locus YNL128W, strain TEP1, hits give low values 1.01 | locus YNL175C, strain NOP13, hits give low values 1.01 | locus YNL197C, strain WHI3, hits give low values 1.01 | locus YNL224C, strain SQS1, hits give low values 1 | locus YNL322C, strain KRE1, hits give low values 0.984 | locus YOR083W, strain WHI5 (second series), hits give low values 1.03
